According to PubChem BioAssay (NCI):
Compounds without any hit were thinned out: in the full panel of roughly 79,000, 15% have a hit. Cut-off read from the data, not from the text of the source: active = growth inhibition above about 70%; inactive = the rest.

Columns and labels:
[1] = NCI Yeast Anticancer Drug Screen. Data for the rad50 strain (AID 155);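 note: 0% = growth of vehicle-only cultures of the same strain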; conditions: S. cerevisiae rad50 strain growth inhibition; at 50.0 µM; stronger effect = higher value
How it was run: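 Yeast carrying a defined DNA repair defect were exposed to test compounds, and growth was compared with vehicle-treated controls to give percent inhibition.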

[2] = NCI Yeast Anticancer Drug Screen. Data for the mec2-1 strain (AID 157); conditions: S. cerevisiae mec2-1 strain, at 50.0 µM, stronger effect = higher value
How it was run: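 Yeast mec2-1 mutant treated with compound. Readout: growth inhibition vs vehicle controls.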

[3] = NCI Yeast Anticancer Drug Screen. Data for the sgs1 mgt1 strain (AID 161);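 note: 0% = growth of cultures given vehicle only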; conditions: S. cerevisiae sgs1 mgt1 strain, at 50.0 µM, stronger effect = higher value
How it was run: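 Genetically altered yeast, compound exposure, growth inhibition relative to vehicle.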

[4] = NCI Yeast Anticancer Drug Screen. Data for the cln2 rad14 strain (AID 165);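 note: 0% = growth equal to vehicle treated cultures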; conditions: S. cerevisiae cln2 rad14 strain, at 50.0 µM, stronger effect = higher value
How it was run: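 cln2 rad14 yeast strain; compound exposure; growth inhibition read vs vehicle controls.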

[5] = NCI Yeast Anticancer Drug Screen. Data for the bub3 strain (AID 167); conditions: S. cerevisiae bub3 mutant strain, at 50.0 µM, stronger effect = higher value
How it was run: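 Compounds were applied to a genetically altered yeast strain carrying a cell-cycle control defect. Growth inhibition was scored against vehicle-treated controls.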

[6] = NCI Yeast Anticancer Drug Screen. Data for the mlh1 rad18 strain (AID 175); conditions: S. cerevisiae mlh1 rad18 strain growth inhibition; at 50.0 µM; stronger effect = higher value
How it was run: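 Yeast w/ defined DNA-repair lesions; compound exposure; growth vs vehicle controls → % inhibition.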

Measured: growth inhibition

O=S(=O)(O)C(O)c1ccccc1 (stereo not drawn)
inactive: [1] 1.25% | [2] -2.85% | [3] -8.85% | [4] -10.9% | [5] -15.1% | [6] -6.2%

CC1(C)OCC2OC=CC(=O)C2O1 (stereo not drawn)
inactive: [1] -8.65% | [2] -2.65% | [3] -0.4% | [4] 5.15% | [5] -14.1% | [6] -68.5%

COc1cc2ccc3c[n+](C)ccc3c2cc1OC
inactive: [1] 2.25% | [2] -30.9% | [3] -13.4% | [4] -22.4% | [5] -20.9% | [6] -57.6%

CCCCCCCCCCCCSc1nc2c([nH]1)c(=O)n(C)c(=S)n2C
inactive: [1] -24.1% | [2] 0.75% | [3] -31.9% | [4] 16.4% | [5] -1.05% | [6] -15.2%

Cc1cc2c(cc1C)NC(C)CC(=O)N2 (stereo not drawn)
inactive: [1] 5.8% | [2] -13.1% | [3] 4.2% | [4] 14.1% | [5] -0.2% | [6] 21.7%

O=c1[nH]c(NCc2ccncc2)nc2nc[nH]c12
inactive: [1] 10.2% | [2] -3.8% | [3] -14.8% | [4] 3.1% | [5] -21.1% | [6] -52%

CSc1nc(NC2OCC(O)C(O)C2O)cc(=O)n1C (stereo not drawn)
inactive: [1] 7.25% | [2] -0.45% | [3] 7.4% | [4] -4.9% | [5] -26.9% | [6] -2.95%

O=C(CCl)OCCN(CCOC(=O)CCl)Cc1coc2ccccc2c1=O
inactive: [1] -4.35% | [2] -16.2% | [3] -4.85% | [4] -23.4% | [5] -1.1% | [6] -5.65%

N/C(=N\OC(=O)Nc1ccc(CSc2ccc(Cl)cc2)o1)c1ccccn1
inactive: [1] 2.9% | [2] -22.8% | [3] -14.1% | [4] 10.8% | [5] -16.9% | [6] -31.6%

CCOC(=O)Cc1cccnc1
inactive: [1] -27.6% | [2] -40% | [3] -14.1% | [4] 16.5% | [5] -12.2% | [6] -3.4%

CC(C)=CCC/C(C)=N\Nc1ccc([N+](=O)[O-])cc1[N+](=O)[O-]
inactive: [1] -39.4% | [2] -6.7% | [3] 4.75% | [4] -15.6% | [5] 2.15% | [6] 5.4%

CC(C)CC(C)OC(=O)CC(CC(=O)OC(C)CC(C)C)C(=O)OC(C)CC(C)C (stereo not drawn)
inactive: [1] -6.8% | [2] -17.1% | [3] -13.1% | [4] 26.2% | [5] 20.9% | [6] -4.15%

COc1ccc(C(=CCC(C)C2CCC3[C@@H]4C(OC(C)=O)CC5CC(OC(C)=O)CC[C@]5(C)C4CC(OC(C)=O)[C@]23C)c2ccc(OC)cc2)cc1 (stereo partly drawn)
inactive: [1] 1.2% | [2] 1.4% | [3] -7.9% | [4] 13.5% | [5] 24.1% | [6] -6.05%

CCCCCCCCCCCCCCCCCCC1=CC(=O)c2ccccc2C1=O
inactive: [1] 16.1% | [2] 3% | [3] 25.6% | [4] 31% | [5] 8.4% | [6] 14.9%

O=C1Oc2ccccc2C(=O)Oc2ccccc2C(=O)Oc2ccccc2C(=O)Oc2ccccc21
inactive: [1] -43.7% | [2] -38.6% | [3] -24.2% | [4] -8.25% | [5] -22.1% | [6] -29.6%

ClC(Cc1ccccc1)(c1ccccc1)c1ccccc1
inactive: [1] -26.6% | [2] 13.5% | [3] -0.8% | [4] -26.9% | [5] 13.8% | [6] -3.6%

Nc1ccc(N=Nc2ccc(C(=O)O)cc2)cc1
inactive: [1] -32.9% | [2] -48% | [3] 18.1% | [4] 3% | [5] -26.4% | [6] -7.6%

Brc1ccccc1C=NC12CC3CC(CC(C3)C1)C2
inactive: [1] -2.55% | [2] -7.5% | [3] 2.25% | [4] -55.1% | [5] -3.45% | [6] -5%
